The results in this text go back to PubChem BioAssay AID2013 (Sanford-Burnham Center for Chemical Genomics, 2009).

Each structure is given as a SMILES string. Screen size: about 290,000 compounds; about 370 (0.13%) were called active. The sample holds actives, similar compounds and a random draw of the others, so the mix is not that of the screen.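 Rule for the calls: active = spots per cell inhibited over 60%, with over 100 cells counted and total cytoplasm intensity under 500,000; inconclusive = wells with under 100 cells, flagged as likely toxic; inactive = the rest.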 Entries with a potency or affinity are not part of this list.

For the test, the target named is G-protein coupled receptor 55 (Homo sapiens) (UniProt Q9Y2T6). The test can be described thus: inhibition of LPI-stimulated GPR55 beta-arrestin translocation – imaging, U2OS, beta-arrestin-GFP, LPI agonist, primary screen (AID 2013).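 Note: U2OS cells stably carrying GPR55 and arrestin-GFP stimulated by 5 µM LPI near EC80; imaged beta-arrestin-GFP aggregate spots per cell after agonist stimulation; plate controls were LPI-stimulated DMSO wells for no effect and DMSO wells without LPI for full effect.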 The settings on record: LPI antagonism, at 10 µM, hits give high values.
Sequence of G-protein coupled receptor 55 (Homo sapiens) (Q9Y2T6 whole entry, looked up): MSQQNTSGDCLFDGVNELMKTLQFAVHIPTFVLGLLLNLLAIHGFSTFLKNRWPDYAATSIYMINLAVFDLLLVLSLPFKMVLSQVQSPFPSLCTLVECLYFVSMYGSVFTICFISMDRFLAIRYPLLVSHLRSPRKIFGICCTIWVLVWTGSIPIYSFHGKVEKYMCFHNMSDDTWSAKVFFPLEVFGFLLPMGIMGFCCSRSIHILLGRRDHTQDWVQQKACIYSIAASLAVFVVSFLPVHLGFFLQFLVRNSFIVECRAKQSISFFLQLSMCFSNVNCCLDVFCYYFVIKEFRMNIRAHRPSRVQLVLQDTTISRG
With `Cc1ccccc1-n1cc(CNC(=O)CCc2nnc(CCc3ccccc3)o2)cn1`, the inhibition is 9.1% (inactive).

Regarding `FC(F)(F)COc1ccc(-n2ccnc2)nn1`, the inhibition was -3.5% (inactive).

For the molecule `CCOC(=O)/C(C#N)=C\c1cccnc1`, the inhibition is 0.9% (inactive).

For the molecule `CCc1nc(NC(=O)Cc2csc(C)n2)sc1C(=O)OC`, the inhibition is 14.5% (inactive).

On to `Cc1cccc(Cc2cnc(N3C(=N)SC(c4ccccc4)C3=O)s2)c1` (configuration not stated), for which the inhibition was 2.3% (inactive).

`Cc1ccc(S(=O)(=O)NCCc2nnc3ccc(SCC(=O)Nc4nc5ccccc5s4)nn23)cc1`: the inhibition was -1.2% (inactive).

Consider `COCCCn1c(=S)[nH]c2sc3c(c2c1=O)CCCS3`, for which the inhibition was -0.4% (inactive).

With `N=c1c2c3c(sc2ncn1CCN1CCOCC1)CCCC3`, the inhibition is 18.2% (inactive).

As for `COc1ccccc1NC(=O)CN1CCN(CC(=O)Nc2cc(NC(C)=O)ccc2OC)CC1`, the inhibition is -4.4% (inactive).

In the case of `COc1ccccc1/C=C(/C#N)C(=O)O`, the inhibition was 7% (inactive).

As for `COC(=O)C1=C(C)N(Cc2ccccc2)C(=O)N[C@H]1c1ccccc1`, the inhibition is 58% (inactive).

As for `CN1/C(=C\C(=O)CSc2cccc[n+]2[O-])C(C)(C)c2ccccc21`, the inhibition is 0.8% (inactive).

On to `Clc1cccc(-c2cc3nc4c(c(N5CCNCC5)n3n2)CCCC4)c1`, for which the inhibition is 90.4% (active).

Regarding `Cc1cc(-c2ccccc2)c2c(=O)n(-c3ccccc3)[nH]c2n1`, the inhibition was -8.8% (inactive).

For `CC(NC(=O)CCCCCNC(=O)N1CCn2c1nc1ccccc12)c1ccccc1` (configuration not stated), the inhibition is 2.2% (inactive).

For the molecule `Cc1c(N=Cc2c(O)n(C)c(=O)c3ccccc23)c(=O)n(-c2ccccc2)n1C`, the inhibition was 1.5% (inactive).

`NC(=O)c1ccc[n+](CC(=O)c2ccc(Br)cc2)c1`: the inhibition is 9.5% (inactive).

For the molecule `CN1CCN(c2nc(C(N)=O)cc(-c3ccccc3)n2)CC1`, the inhibition was -5.1% (inactive).

In the case of `CC1Cn2c(nc(=O)c3c2NCN(CCc2ccccc2)C3)S1` (configuration not stated), the inhibition was 3.9% (inactive).

`CC(C)Nc1nc(Cl)nc(NCCOc2ccccc2)n1`: the inhibition is 1.4% (inactive).

For `COc1ccccc1CN1CC(C(=O)N(C)CCOc2ccccc2)CCC1=O` (configuration not stated), the inhibition is 4.1% (inactive).

`CC(C(=O)Nc1ccccc1)C(=O)Nc1ccccc1`: the inhibition was -4.5% (inactive).

For the molecule `O=C(/C=C/c1ccc(S(=O)(=O)N2CCOCC2)cc1)N1CCN(c2ccccc2)CC1`, the inhibition was -10.2% (inactive).

Consider `CN(c1ccccc1)c1ccc(/C=c2\s/c(=C(/C#N)C(=O)C(C)(C)C)n(Cc3ccco3)c2=O)cc1`, for which the inhibition is 74% (active).

For the molecule `O=C(O)c1ccc(C2(c3ccc(C(=O)O)cc3)OC(=O)c3ccccc32)cc1`, the inhibition was -10.8% (inactive).

For `N#CC(C#N)=C1C=C2C=C(N3CCCCC3)CCC2CC1` (configuration not stated), the inhibition was 3.1% (inactive).

Turning to `CCCn1c2c(c(O)c(C(=O)Nc3ncccc3O)c1=O)CCCC2`, the inhibition was -10.6% (inactive).

What is called inhibition is the change of the read-out against control, counted positive when it falls.
